From PubChem BioAssay AID2235 (The Scripps Research Institute Molecular Screening Center, 2010) come the findings set out here.

SMILES strings stand for the structures. In all, about 320,000 compounds went through this assay and about 2,800 (0.88%) were called active. Many of the other results were omitted from the sample, so actives are more common in it than they were. Values without a mark were called inactive.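 The calls were made as follows: active = inhibition above the mean inhibition of all tested compounds plus 3 SD, computed separately for each screening campaign (cut at about 15% in these data); inactive = the rest.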

By inhibition is commonly meant the change of the read-out against control, counted positive when it falls.

Sequence of Serine/threonine-protein phosphatase PP1-alpha catalytic subunit (Homo sapiens) (P62136 whole entry, looked up): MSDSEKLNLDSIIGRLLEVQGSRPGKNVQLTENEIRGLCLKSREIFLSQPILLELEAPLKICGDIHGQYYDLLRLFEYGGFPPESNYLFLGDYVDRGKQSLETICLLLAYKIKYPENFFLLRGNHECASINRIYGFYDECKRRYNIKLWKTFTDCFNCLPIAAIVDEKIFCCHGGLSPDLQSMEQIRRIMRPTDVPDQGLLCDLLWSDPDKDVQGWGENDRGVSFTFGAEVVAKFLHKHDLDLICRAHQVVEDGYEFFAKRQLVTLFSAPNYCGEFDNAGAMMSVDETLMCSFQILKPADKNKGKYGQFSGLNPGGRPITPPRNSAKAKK

This assay addresses Serine/threonine-protein phosphatase PP1-alpha catalytic subunit (Homo sapiens) (UniProt P62136). The assay is described as follows: PP1-alpha phosphatase inhibitors, primary screen, counter-screen for PP5 inhibitor project, biochemical, fluorescence, OMFP substrate, single point (AID 2235). To be noted: purified PP1alpha, at 6.7 µM, stronger effect = higher value. In general terms: Counterscreens check selectivity or assay interference.
Take `COc1ccc(NS(=O)(=O)c2cc(NC(=O)C3CCCCC3)ccc2N2CCOCC2)cc1`: the inhibition is 0.37%. As to `Cc1nccc(-c2ccc(-n3c(C)ccc3C)cc2)n1`, the inhibition is -1.67%. For the compound `Cc1cccc2cc(CN(Cc3cccs3)C(=S)NCc3ccco3)c(=O)[nH]c12`, the inhibition was 16.9% (active). On to `COc1ccccc1N1CCN(S(=O)(=O)c2ccc3c(c2)NC(=O)CS3)CC1`, for which the inhibition was 5.88%. Turning to `Cc1ccc2cc(CCNC(=O)c3ccc4c(c3)OCO4)c(=O)[nH]c2c1`, the inhibition was 0.9%. Turning to `CC(C)(C)C(=O)NC(NC(=S)Nc1ccc(S(N)(=O)=O)cc1)C(Cl)(Cl)Cl` (configuration not stated), the inhibition was 1.25%. As for `CCNS(=O)(=O)c1ccc(NC(=O)Nc2cccc(C(F)(F)F)c2)cc1`, the figure is 34.2% (active); as for `Cc1cnc(C(=O)N2CCCC(C(=O)c3ccc(C(F)(F)F)cc3)C2)cn1` (configuration not stated), -4.22%; as for `COc1ccc(NC(=O)CNC(=O)Cc2ccccc2)cc1OC`, -3.57%.

As for `Oc1c(CN2CCN(c3ccc(F)cc3)CC2)cc(Cl)c2cccnc12`, the inhibition is 35.2% (active). Regarding `COc1ccc(-c2nn(-c3ccccc3)cc2/C=C\C(=O)Nc2ccc(C(=O)O)cc2)cc1`, the inhibition was 23.8% (active). Consider `O=C(CSc1nnnn1-c1ccc(O)cc1)N1N=C(c2ccc3ccccc3c2)CC1c1ccccc1` (configuration not stated), for which the inhibition was -3.09%. Consider `Cc1ccc(-c2nn(-c3ccccc3)cc2/C=C2\SC(=S)N(CCCCCC(=O)O)C2=O)o1`, for which the inhibition is 23.8% (active). Regarding `C=CCOc1cccc(C2C(C(=O)c3ccc(C)o3)=C(O)C(=O)N2c2nnc(C)s2)c1` (configuration not stated), the inhibition is 2.22%.

Consider `O=C(c1ccc(Cl)nc1)N1CCN(S(=O)(=O)c2ccc3c(c2)OCCO3)CC1`, for which the inhibition is 1.34%. With `COc1cc(NC(=O)CSc2nnc3ccc(-c4ccncc4)nn23)cc(OC)c1`, the inhibition was -2.13%.

Turning to `O=C(CSc1nnc(C2CC2)n1Cc1ccccc1)Nc1cccnc1Cl`, the inhibition was 18% (active).

`Cc1ccc(-n2nc3ccc(NC(=O)/C=C/c4ccco4)cc3n2)cc1C`: the inhibition was 19.2% (active). The same measure for `C#CCOCCOCCOCCNc1nc(N2CCN(C(=O)[C@H](C(C)C)n3cc(CCO)nn3)CC2)nc(N2CCN(C(=O)[C@H]([C@@H](C)CC)n3cc(CCCN=C(N)N)nn3)CC2)n1`: 0.22%; for `C#CCOCCOCCOCCNc1nc(N2CCN(C(=O)[C@H](CCCCN)n3cc([C@@H](N)C(C)CC)nn3)CC2)nc(N2CCN(C(=O)[C@H](Cc3ccc(O)cc3)n3cc([C@@H](N)C(C)CC)nn3)CC2)n1` (some centres not stated): 5.1%. As for `CCn1c(SCC(=O)Nc2ccc(Br)cc2)nc2sc3c(c2c1=O)CCN(C)C3`, the figure is 3.91%; as for `CN1C(=O)/C(=C/c2ccc(C(=O)NC3CCCC3)cc2)Oc2ccccc21`, 1.1%. The same measure for `N=c1c2c(-c3ccccc3)c(-c3ccccc3)n(Cc3ccccc3)c2ncn1CCCO`: 7.81%; for `N#Cc1c(-c2ccccc2)nc(SCc2cccc(C(F)(F)F)c2)[nH]c1=O`: 22.1% (active).

As to `COCCCn1c(-c2cccs2)nc2nc3ccccc3nc21`, the inhibition was -1.53%. Regarding `COC(=O)CCCC1=CC2=C(c3ccccc3)C(=O)C(C)(OC(=O)C3CCCC3)C(=O)C2=CN1c1ccc(OC)cc1` (configuration not stated), the inhibition was -4.53%. Turning to `CC1=C(C(N)=O)C(c2ccc(Br)cc2)n2ncnc2N1` (configuration not stated), the inhibition is 1.51%. For `O=C1OC(c2ccc(Cl)cc2)=N/C1=C\c1cccnc1`, the inhibition was -0.8%. Take `C=CCn1c(=NC(=O)c2ccc(S(=O)(=O)N3CCCC3)cc2)sc2cc(NC(C)=O)ccc21`: the inhibition is 21.1% (active).

As for `O=C(COC(=O)c1ccccc1SCC(=O)N1CCCC1)Nc1ccccc1OC(F)F`, the inhibition was -0.81%. Take `O=C(CC1N=C2c3ccccc3N=C(SCc3ccccc3Cl)N2C1=O)NCc1ccco1` (configuration not stated): the inhibition is 1.15%. Turning to `O=C(CN1CCc2ccccc21)NC(c1ccccc1)c1ccccc1`, the inhibition is 17.5% (active). For `COc1ccc(N(CC(=O)N/N=C/c2cccc3c2OCCO3)S(=O)(=O)c2ccc(NC(C)=O)cc2)cc1`, the inhibition is 4.91%. For the compound `Cc1cc(NC(=O)CSCc2nc(-c3cccc(Cl)c3)oc2C)no1`, the inhibition was 0.91%. As for `CCn1cc(CN2CCCC(CNS(=O)(=O)Cc3ccccc3)C2)cn1` (configuration not stated), the inhibition was 0.72%. Take `CCOc1cc(NC(=S)NCCCOC)c(OCC)cc1NC(=O)c1ccco1`: the inhibition is -3.32%. For `CC(C)NC(=O)NC(=O)COC(=O)c1ccc(NC(=O)CC#N)cc1`, the inhibition was -2.32%.

For the compound `N=c1c2c3c(sc2nc2n1CCCCC2)CCCC3`, the inhibition is -1.9%.

With `CC(=O)Nc1ccc(S(=O)(=O)N2CCC(NC(=O)c3ccccc3)CC2)cc1`, the inhibition was 0.38%. For `Cc1ccc(NC(=S)Nc2ncccc2C)c(C)c1`, the inhibition is -1.13%. Turning to `COc1ccc(S(=O)(=O)N(C)CC(=O)N2CCCC2)cc1Cl`, the inhibition is -3.22%. As for `CN1OC(COC(=O)c2ccc(Cl)cc2)CC1c1ccccc1` (configuration not stated), the inhibition is 1.23%. The same measure for `CCN(CC)CCCNC(=O)CCc1ccccc1`: -3.5%; for `CN(C)[C@@H]1C(=O)C(C(N)=O)=C(O)[C@@]2(O)C(=O)C3=C(O)c4c(O)ccc(Cl)c4[C@@H](O)[C@H]3C[C@@H]12`: 5.56%; for `O=C(Cc1cccc2ccccc12)NNC(=O)Nc1ccc(Cl)cc1`: -1.41%. As for `COc1cnc(-c2ccccn2)nc1Oc1ccc(C(C)(C)C)cc1`, the figure is 57.9% (active). As for `CCCCCCCC[n+]1cccc(C(=O)N2c3c(nc(N)[nH]c3=O)NC(C)C2C)c1` (configuration not stated), the inhibition was -2.25%. As for `Cc1ccnc(NC(=O)c2ccc(Cl)c([N+](=O)[O-])c2)c1`, the figure is -0.42%; as for `Cc1ccc(N2NC(=O)/C(=C/C=C/c3ccco3)C2=O)cc1C`, 1.04%; as for `Cc1ccc(N=C2NC(=O)/C(=C/C=C/c3ccco3)S2)cc1C`, 16.1% (active).

Regarding `O=C(c1ccc(Cl)c(S(=O)(=O)N2CCCCCC2)c1)N1CCN(c2ccc(O)cc2)CC1`, the inhibition was 5.02%. Consider `CCN(CC)CCC(c1ccc2c(c1)OCO2)c1c(OC)cc(OC)c2c(-c3ccccc3)cc(=O)oc12` (configuration not stated), for which the inhibition was 1.96%.

With `Cc1cc(N2C(=O)C(=O)/C(=C(/O)c3ccccc3)C2c2cccc(Br)c2)no1` (configuration not stated), the inhibition is -4.18%. In the case of `CCOc1ccc(/C=C/C(=O)OCC(=O)c2ccccc2OC)cc1OC`, the inhibition is 23.7% (active). On to `N#Cc1c(-c2ccccc2)nc(SCc2ccc([N+](=O)[O-])cc2)[nH]c1=O`, for which the inhibition is 9.45%. Regarding `Cc1ccc(NC(=O)COc2ccc(/C=C3/NC(=O)NC3=O)cc2)cc1`, the inhibition is 19.3% (active).

For the compound `COc1cc(N2C(=O)CSC2=S)cc(OC)c1OC`, the inhibition is -0.27%. On to `OCCC1CN(Cc2ccc(Oc3ncccn3)cc2)CCN1CCc1ccccc1` (configuration not stated), for which the inhibition is -2.28%. With `Cc1nn(-c2ccccc2)c2[nH]c(C(F)(F)F)cc(=O)c12`, the inhibition is 2.68%.

`CN(C(=O)COC(=O)c1cc(-c2ccco2)nc2ccccc12)C1CCS(=O)(=O)C1` (configuration not stated): the inhibition was 41.1% (active). With `COc1ccc(C2CC(c3cccs3)=NN2C(=O)CCC(=O)O)cc1OC` (configuration not stated), the inhibition was 0.57%.

In the case of `CC(c1nnc(SCC(=O)Nc2sccc2C#N)n1-c1ccc(Cl)cc1)N(C)C` (configuration not stated), the inhibition was -0.51%.

For `CSc1ccc(/C=N\NC(=O)CC(=O)NC(C)C)cc1`, the inhibition is -3.41%. Take `Cc1ccc(-c2nn(-c3ccccc3)cc2CN(Cc2ccccc2)C(=O)CCC(=O)O)o1`: the inhibition was -2.67%. `Cc1cc2nc3c(=O)n(Cc4ccccc4)c(=O)[nH]c3nc2cc1N`: the inhibition is 2.81%.

With `CS(=O)(=O)N(CC(=O)N1CCN(c2cccc(Cl)c2)CC1)c1ccccc1`, the inhibition is -1.41%. With `CC(=O)N1CCN(CC(C)(C)NS(=O)(=O)c2ccc(C)cc2)CC1`, the inhibition was -0.49%. As for `Cc1cc(Nc2ccccc2)n(CCC#N)n1`, the figure is -2.37%.

As to `CCS(=O)(=O)N1Cc2ccccc2CC1C(=O)Nc1nc2ccc(F)cc2s1` (configuration not stated), the inhibition is 3.36%.

As to `O=C(NNC(=O)c1cc2c(s1)CCCC2)c1ccccc1`, the inhibition was -3.37%. Regarding `CCOc1ccc(C2/C(=C(/O)c3ccc4c(c3)CC(C)O4)C(=O)C(=O)N2CCCn2ccnc2)cc1` (configuration not stated), the inhibition is 9.12%. `CCCCCN(C(=O)NC(=O)Nc1cccc(C)c1C)S(C)(=O)=O`: the inhibition is 4.61%. Regarding `N#Cc1c(Cl)nc(-c2cccnc2)nc1-c1ccccc1`, the inhibition is -1.04%. For `Cc1ccc(NC(=O)Nc2cccc(C(F)(F)F)c2)nc1`, the inhibition is 2.27%. As for `O=[N+]([O-])/C=C/c1ccc2c(ccn2Cc2ccccc2)c1`, the inhibition was 18.3% (active).

For the compound `O=C(Nc1ccc2ccccc2c1)Nc1ccc2snnc2c1`, the inhibition was 13.3%. For the compound `COc1ccc(NC(=O)c2cc(-c3ccc(C)o3)nc3ccccc23)cc1`, the inhibition was -1.75%. Take `COC(=O)Cn1cc(/C=C/[N+](=O)[O-])c2ccccc21`: the inhibition was -3.58%. The same measure for `CCn1cc(CNC(=O)c2cc([N+](=O)[O-])c(C)c([N+](=O)[O-])c2)cn1`: -2.81%. As for `C#CCOCCOCCOCCNc1nc(N2CCN(C(=O)[C@H](C(C)C)n3cc(CCO)nn3)CC2)nc(N2CCN(C(=O)[C@H](C(C)C)n3cc(CCO)nn3)CC2)n1`, the figure is -0.91%; as for `COCCC(=O)N1CCC(Oc2ccc(C(=O)NCc3ccon3)cc2)CC1`, -0.97%; as for `O=C(O)c1cc([N+](=O)[O-])c(Nc2cccc3ccccc23)c([N+](=O)[O-])c1`, 3.7%. Turning to `CCc1sc(C(=O)N2CCN(CC(=O)Nc3cccc(F)c3)CC2)cc1C`, the inhibition is -1.08%. On to `O=C(N/N=C/c1cc([N+](=O)[O-])ccc1O)/C(=C\c1cccs1)NC(=O)c1ccccc1`, for which the inhibition is 19.9% (active). Regarding `CN(CC(=O)Nc1ccc(Cl)cc1)C(=O)CNC(=O)c1ccc2ccccc2c1`, the inhibition is -2.18%.

Turning to `C=CCN(CC=C)S(=O)(=O)c1ccc(C(=O)Nc2nc3c(s2)CCc2ccccc2-3)cc1`, the inhibition was 25.9% (active). As for `O=C(NCc1ccc2c(c1)OCO2)c1cc(F)c(F)cc1Cl`, the figure is 2.6%. Take `O=C(Nc1ccc(S(=O)(=O)NCC2CCCO2)cc1)c1ccc(F)cc1` (configuration not stated): the inhibition was 1.04%. The same measure for `COc1ccc(N2C(=O)C(CC(=O)Nc3ccccc3)N(Cc3ccc(OC)c(OC)c3)C2=O)cc1` (configuration not stated): -2.83%; for `COc1ccc2nc(NC(=O)NC3CCCCC3)sc2c1`: 0.1%; for `COc1ccc(CN(C)C(=O)c2cc(-c3ccc(C)cc3C)nc3ccccc23)c(OC)c1OC`: 1.42%. The same measure for `Cc1ccccc1-n1c(SCC(=O)Nc2cccc3ccccc23)nc(O)cc1=O`: 15.6% (active).
